Laboratory results as given in PubChem BioAssay.
“And” between values parts separate entries of the source, which are not always exact repeats. Equal entries are not always repeated.

Assay: sensitizers of A549 cells to miR-34 induction, primary screen, imaging, A549 dox-inducible miR-34, nuclei and caspase counts (AID 1347080); note: test concentration not given here
Conditions: A549 miR-34 inducible, Hoechst nuclei count, 48 h; measured here: total cells with miR-34 induction; stronger effect = lower value

SMILES | cell count
COc1ccc2[nH]cc(CCC(=O)O)c2c1 | 8310
COc1ccc(N2CCN(c3ncnc4sccc34)C(C)C2=O)cc1 (stereo not given) | 6180
O=C(Cn1nnc(-c2ccccc2)n1)Nc1ccnn1Cc1ccccc1 | 7640
Cc1sc2ncnc(-c3cccc4cccnc34)c2c1C | 8110
Cc1nsc(NC(=O)N2CCC(C(O)CC(C)C)CC2)n1 (stereo not given) | 6540
O=C(O)Cc1ccc(O)c([N+](=O)[O-])c1 | 8450
Cc1cc(C(=O)N2CCc3[nH]nc(COc4ccccc4)c3C2)c(C)o1 | 8460
CCN(Cc1nccn1C)C(=O)c1cc(-c2cnc(C)nc2)nc2cc(F)ccc12 | 8950
OC(CNCC(O)C1CCc2cc(F)ccc2O1)C1CCc2cc(F)ccc2O1 (stereo not given) | 2500
CN1CCN(Cc2ccc3nonc3c2)CC1CCO (stereo not given) | 8970
CN1CCN(Cc2cccc(-n3cccn3)c2)CC1CCO (stereo not given) | 8640
CC(O)Cc1cn(C2CCN(c3ncnc4nc[nH]c34)CC2)nn1 (stereo not given) | 8270
COc1ccc(-c2oc3c(CC=C(C)C)c(OC4OC(CO)C(O)C(O)C4O)cc(O)c3c(=O)c2OC2OC(C)C(O)C(O)C2O)cc1 (stereo not given) | 9660 and 9050
COc1cccc2ncn(Cc3nc4ccccc4o3)c(=O)c12 | 8290
COc1cc(N(C)CC2COc3ccccc3O2)nc(N)n1 (stereo not given) | 3500
COc1cc(Cn2cnc3nccnc3c2=O)cc(OC)c1 | 9000
OCCNc1ncnc2oc(-c3ccccc3)c(-c3ccccc3)c12 | 5100
Cc1nonc1CN(C)c1ncnc2nc[nH]c12 | 9230
COc1ccc(CCNCC(O)COc2cccc(C)c2)cc1OC (stereo not given) | 8400
CCc1cc(CN2CCN(C)C(CCO)C2)on1 (stereo not given) | 8690

SMILES | cell count
CCn1ccnc1CN(C)C(=O)c1cc(-c2cnc(N)nc2)nc2cc(C)ccc12 | 9170
CN(C)CCC=C1c2ccccc2COc2ccc(CC(=O)O)cc21 | 9480 and 9680
CC(=O)Nc1cccc(-c2nn(CC(=O)Nc3cnn(C)n3)c3ccccc23)c1 | 8450
Cc1nsc(NC(=O)N(C)Cc2cn[nH]c2-c2ccc(F)cc2)n1 | 9230
O=C(O)c1ccc(O)cc1O | 8740
COc1ccc(OC)c2c1c(C)cc(=O)n2C | 8060
CCc1nc(NC(=O)NC(c2ccccc2)c2ccco2)nn1C (stereo not given) | 8500
Nc1nc(Nc2cccc(Cl)c2)sc1C(=O)c1ccc(F)cc1 | 7020
NC1=NC(=O)C(=Cc2ccc(-c3ccc(C(=O)O)cc3)o2)S1 | 8530
CN1CC2c3ccccc3Oc3ccc(Cl)cc3C2C1 (stereo not given) | 4990
O=c1ccn2c(n1)OC1C(O)C(CO)OC12 (stereo not given) | 8620
CCCn1ncc(NC(=O)Cn2cc(C)c(-c3cccc(Cl)c3)n2)n1 | 7170
COc1ccccc1C(=O)N1CCC(n2cc(-c3ccccn3)nn2)CC1 | 8760
NC(=O)NC(CCC(=O)O)C(=O)O (stereo not given) | 8940
CCn1ncc(NC(=O)Cn2cc(-c3ncnc4ccsc34)cn2)n1 | 8160
CN(CCc1ccccn1)C(=O)c1ccc2sc(N)nc2c1 | 8380
COc1ccc(C=CC(=O)O)cc1O | 9250
Cc1cc(=O)oc2cc(OC3OC(CO)C(O)C(O)C3O)ccc12 (stereo not given) | 8660
CCn1ccnc1CN(C)C(=O)c1cc(-c2cnc(N)nc2)nc2c(C)cccc12 | 8320
CC(C)C(NC(=O)Cc1c[nH]c2ccccc12)C(=O)O (stereo not given) | 8140

Same assay, conditions: A549 miR-34 inducible, Hoechst nuclei count, 48 h; measured here: total cells without miR-34 induction

SMILES | cell count
COc1ccc2[nH]cc(CCC(=O)O)c2c1 | 9460
COc1ccc(N2CCN(c3ncnc4sccc34)C(C)C2=O)cc1 (stereo not given) | 7810
O=C(Cn1nnc(-c2ccccc2)n1)Nc1ccnn1Cc1ccccc1 | 9060
Cc1sc2ncnc(-c3cccc4cccnc34)c2c1C | 9310
Cc1nsc(NC(=O)N2CCC(C(O)CC(C)C)CC2)n1 (stereo not given) | 7860
O=C(O)Cc1ccc(O)c([N+](=O)[O-])c1 | 9380
Cc1cc(C(=O)N2CCc3[nH]nc(COc4ccccc4)c3C2)c(C)o1 | 9410
CCN(Cc1nccn1C)C(=O)c1cc(-c2cnc(C)nc2)nc2cc(F)ccc12 | 10200
OC(CNCC(O)C1CCc2cc(F)ccc2O1)C1CCc2cc(F)ccc2O1 (stereo not given) | 1540
CN1CCN(Cc2ccc3nonc3c2)CC1CCO (stereo not given) | 10000
CN1CCN(Cc2cccc(-n3cccn3)c2)CC1CCO (stereo not given) | 10000
CC(O)Cc1cn(C2CCN(c3ncnc4nc[nH]c34)CC2)nn1 (stereo not given) | 8650
COc1ccc(-c2oc3c(CC=C(C)C)c(OC4OC(CO)C(O)C(O)C4O)cc(O)c3c(=O)c2OC2OC(C)C(O)C(O)C2O)cc1 (stereo not given) | 10400 and 10500
COc1cccc2ncn(Cc3nc4ccccc4o3)c(=O)c12 | 8720
COc1cc(N(C)CC2COc3ccccc3O2)nc(N)n1 (stereo not given) | 4140
COc1cc(Cn2cnc3nccnc3c2=O)cc(OC)c1 | 9790
OCCNc1ncnc2oc(-c3ccccc3)c(-c3ccccc3)c12 | 5160
Cc1nonc1CN(C)c1ncnc2nc[nH]c12 | 10200
COc1ccc(CCNCC(O)COc2cccc(C)c2)cc1OC (stereo not given) | 9170
CCc1cc(CN2CCN(C)C(CCO)C2)on1 (stereo not given) | 9580

SMILES | cell count
CCn1ccnc1CN(C)C(=O)c1cc(-c2cnc(N)nc2)nc2cc(C)ccc12 | 9540
CN(C)CCC=C1c2ccccc2COc2ccc(CC(=O)O)cc21 | 10400 and 10500
CC(=O)Nc1cccc(-c2nn(CC(=O)Nc3cnn(C)n3)c3ccccc23)c1 | 9550
Cc1nsc(NC(=O)N(C)Cc2cn[nH]c2-c2ccc(F)cc2)n1 | 10100
O=C(O)c1ccc(O)cc1O | 9810
COc1ccc(OC)c2c1c(C)cc(=O)n2C | 9790
CCc1nc(NC(=O)NC(c2ccccc2)c2ccco2)nn1C (stereo not given) | 9680
Nc1nc(Nc2cccc(Cl)c2)sc1C(=O)c1ccc(F)cc1 | 8090
NC1=NC(=O)C(=Cc2ccc(-c3ccc(C(=O)O)cc3)o2)S1 | 9370
CN1CC2c3ccccc3Oc3ccc(Cl)cc3C2C1 (stereo not given) | 6330
O=c1ccn2c(n1)OC1C(O)C(CO)OC12 (stereo not given) | 9930
CCCn1ncc(NC(=O)Cn2cc(C)c(-c3cccc(Cl)c3)n2)n1 | 8420
COc1ccccc1C(=O)N1CCC(n2cc(-c3ccccn3)nn2)CC1 | 9560
NC(=O)NC(CCC(=O)O)C(=O)O (stereo not given) | 10400
CCn1ncc(NC(=O)Cn2cc(-c3ncnc4ccsc34)cn2)n1 | 9620
CN(CCc1ccccn1)C(=O)c1ccc2sc(N)nc2c1 | 9520
COc1ccc(C=CC(=O)O)cc1O | 10100
Cc1cc(=O)oc2cc(OC3OC(CO)C(O)C(O)C3O)ccc12 (stereo not given) | 9900
CCn1ccnc1CN(C)C(=O)c1cc(-c2cnc(N)nc2)nc2c(C)cccc12 | 9260
CC(C)C(NC(=O)Cc1c[nH]c2ccccc12)C(=O)O (stereo not given) | 9500
